About 5,100 (32%) of roughly 16,000 compounds were called active. Not shown: some 25% with an inconclusive outcome. Calls follow the shape of the dose curve; as a rule, active = well fitted curve in the direction sought with a large enough effect; inconclusive = small, poorly fitted or top-dose-only effect, or effect the other way; inactive = no such curve, though single readings can be large or run the other way. The list shows a part of the results.
Target: Cytochrome P450 3A4 (Homo sapiens) (UniProt P08684)
Test: Cytochrome panel assay with activity outcomes
Settings: recombinant CYP, pro-luciferin dealkylation, luminescence, p450-cyp3a4; series mostly up to 57.1 µM
% is scaled to controls: 0 for no effect and ±100 for the full control effect.

Chain of Cytochrome P450 3A4 (Homo sapiens) (P08684 whole entry, looked up): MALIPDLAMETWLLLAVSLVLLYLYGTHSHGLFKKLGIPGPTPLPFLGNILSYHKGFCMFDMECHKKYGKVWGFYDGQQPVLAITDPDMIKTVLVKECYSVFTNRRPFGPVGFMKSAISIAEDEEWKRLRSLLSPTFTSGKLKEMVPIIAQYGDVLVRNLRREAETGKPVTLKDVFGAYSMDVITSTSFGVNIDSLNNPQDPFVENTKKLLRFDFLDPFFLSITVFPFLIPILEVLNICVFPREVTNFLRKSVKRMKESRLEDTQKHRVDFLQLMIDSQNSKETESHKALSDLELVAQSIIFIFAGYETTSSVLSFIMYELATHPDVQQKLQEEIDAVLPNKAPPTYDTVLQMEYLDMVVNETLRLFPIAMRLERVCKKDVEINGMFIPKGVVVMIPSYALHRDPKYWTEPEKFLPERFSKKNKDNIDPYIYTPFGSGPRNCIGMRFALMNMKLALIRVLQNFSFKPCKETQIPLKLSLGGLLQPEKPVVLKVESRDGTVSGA

Structure (SMILES) | activity, negative = inhibition | AC50
Cc1cc(F)ccc1S(=O)(=O)Nc1ccccc1C(=O)Nc1ccccc1N1CCOCC1 |  | 0.891 µM (active)
CCN(CC)c1ccc2cc(C(C)=O)c(=O)oc2c1 |  | inactive
CCOC(=O)c1c(NC(=O)CCC(=O)N2CCOCC2)sc2c1CC(C)(C)OC2 |  | 12.6 µM (active)
CCCCCSc1nnc(C)c(=O)[nH]1 |  | inactive
NC[C@H](O)C1CCCCCCC1 |  | inactive
CC(C)(C)OC(=O)NCCc1nnc(SCC(=O)Nc2cccc(Cl)c2)o1 |  | 11.2 µM (active)
Cc1c(NC(=O)CSc2nnc3c4ccccc4n(CCc4ccccc4)c3n2)c(=O)n(-c2ccccc2)n1C |  | 10 µM (active)
CCCCOC(=O)NS(=O)(=O)c1sc(CC(C)C)cc1-c1ccc(Cn2c(CC)nc3c(C)cc(C)nc32)cc1 |  | 3.16 µM (active)
CN(C)Cc1ccc(-c2cc3onc(-c4ccccc4)c3c(=O)n2C)cc1 | 8.36% [at 11.4 µM] (inactive) | 
COCCNc1nc(-c2ccccc2C(F)(F)F)nc2ccccc12 |  | 12.6 µM (active)
COc1cc(-c2nnc(SCC3(c4ccccc4)OCCO3)o2)cc(OC)c1OC |  | 4.47 µM (active)
O=C(COc1ccc2ccccc2c1)Nc1ccc(Cc2ccncc2)cc1 |  | 0.708 µM (active)
COc1ccccc1N1CCN(C[C@@H]2CN3C(=O)N(C)c4ccccc4C3=N2)CC1 |  | 15.8 µM (active)
O=C1NC(=O)C(c2ccccc2[N+](=O)[O-])=C1Nc1ccc(O)c(Cl)c1 |  | 20 µM (active)
Cn1cccc1CC(=O)N/N=C\c1cccs1 | 3.8% [at 2.29 µM] (inactive) | 
N#Cc1ccc(Oc2nc(C(N)=O)cc(-c3ccccc3)n2)cc1 |  | inactive
C[C@](N)(C(=O)O)c1ccc(-c2nn[nH]n2)cc1 |  | inactive
CNC(=O)C(=O)NCCc1ccc(Cl)cc1 |  | inactive
CN(C)C(=O)c1ccc(-c2cc(NCc3cccnc3)ncn2)cc1 |  | 15.8 µM (active)
CCCc1c(OCCCOc2ccc(OCC(=O)O)cc2)ccc(C(C)=O)c1O |  | inactive
CCC[C@@H]1C[C@@]1(CCC)C(NS(=O)(=O)c1cccc2cccnc12)c1ccc(Cl)cc1 (stereo partly drawn) |  | 0.794 µM (active)
NNC(=O)CNC(c1ccccc1)c1cc(Br)ccc1NC(=O)c1ccccc1Br (stereo not drawn) |  | 0.794 µM (active)
CC(CC(=O)O)(CC(=O)O)c1ccccc1 | 0.682% [at 11.4 µM] (inactive) | 
COc1cccc(-c2nc(NCc3cccnc3)c3ccccc3n2)c1 |  | 2 µM (active)
Cc1ccc(C2=C(Cl)C(=O)C(c3ccc(C)cc3)=C(Cl)C2=O)cc1 | -1.66% [at 11.4 µM] (inactive) | 

Structure (SMILES) | activity, negative = inhibition | AC50
C/C(=N/S(=O)(=O)c1ccc(Cl)c(Cl)c1)OCC(C)(C)C | -5.85% [at 11.4 µM] (inactive) | 
COc1cccc(-c2cc(C(=O)N/N=C/c3ccc(OC)c(COC(C)=O)c3)c3ccccc3n2)c1 |  | 1.78 µM (active)
Cc1cc(N)n(-c2ccc3ccccc3c2)n1 |  | 28.2 µM (active)
CC(C)(C)[Si](C)(C)c1c2c(nc3ccc(OCc4ccccc4)cc13)-c1cccc(=O)n1C2 |  | 15.8 µM (active)
COc1ccc(C(=O)C(OC(=O)CNC(=O)c2ccco2)c2ccccc2)cc1 (stereo not drawn) |  | 14.1 µM (active)
CCOc1ccc(NC(=O)c2ccc(Br)o2)c([N+](=O)[O-])c1 | 0.495% [at 2.29 µM] (inactive) | 
Cc1cccc(CNc2ccnc(-c3cccc(C#N)c3)n2)c1 |  | 1.26 µM (active)
CCn1cc(C(=O)O)c(=O)c2cc(F)c(N3CCN[C@@H](C)C3)c(F)c21 |  | inactive
COc1cccc([C@H]2Oc3ccc(OC)cc3/C(=N\O[C@@H]3O[C@H](COC(C)=O)[C@H](OC(C)=O)[C@H](OC(C)=O)[C@H]3OC(C)=O)[C@@H]2O)c1 |  | 3.16 µM (active)
CCNc1ncc2nc(-c3cc(F)cc(F)c3)c(=O)n(-c3ccc(OC)cc3)c2n1 |  | 10 µM (active)
CCOC(=O)N1CCN(C(=O)CSCc2ccc(Cl)cc2)CC1 |  | 4.47 µM (active)
CSCC[C@@H]1NC(=O)C/C=C\[C@@H](C)COC(=O)[C@H](C)COC1=O | -24% [at 11.4 µM] (inactive) | 
CCCCN1C(=O)C(NC(=O)c2cccnc2)(C(F)(F)F)C2=C1CC(C)(C)CC2=O (stereo not drawn) |  | 7.94 µM (active)
COc1ccc2[nH]cc(CCNc3ncncc3-c3ccccc3C(F)(F)F)c2c1 |  | 0.251 µM (active)
COc1ccc(CNc2ncnc3ccc(-c4ccc(C(=O)N(C)C)cc4)cc23)c(OC)c1 |  | 2.51 µM (active)
COc1ccccc1NC(=O)CSc1nc2ccccc2cc1Cc1ccccc1 |  | 2.82 µM (active)
C=CCn1c(SCc2ccccc2)nc2scc(-c3ccc(C)o3)c2c1=O |  | inactive
COc1ccc(N(CC(=O)O)N=O)cc1 | -6.51% [at 11.4 µM] (inactive) | 
Cc1ccc(C(=O)c2cn[nH]c2-c2cc(Cl)ccc2O)cc1 |  | 3.98 µM (active)
Cc1cc(N)ccc1NC(=O)c1ccccc1 |  | inactive
COCCNC(=O)CSc1ncnc2sccc12 | 0.766% [at 2.29 µM] (inactive) | 
COc1ccc(-c2nnc(SCc3cccc(C)c3)n2N)cc1 |  | 10 µM (active)
COc1ccccc1/C=C/C=N/N1CCN(Cc2ccc(Cl)cc2)CC1 |  | 14.1 µM (active)
Cc1noc2ncnc(Oc3ccc4ccccc4c3)c12 |  | inactive
Cn1c(=O)c2c(nc(N/N=C\c3ccccc3C(=O)O)n2C)n(C)c1=O | 5.51% [at 11.4 µM] (inactive) | 

Structure (SMILES) | activity, negative = inhibition | AC50
Cc1cccc(NS(=O)(=O)c2c(C)n[nH]c2C)c1 |  | 25.1 µM (active)
N#CCCn1c(=O)c(-c2cc(F)cc(F)c2)nc2cnc(Nc3ccccc3)nc21 |  | inactive
Oc1ccccc1C(Sc1nc2ccccc2s1)Sc1nc2ccccc2s1 | -6.59% [at 11.4 µM] (inactive) | 
O=c1/c(=C\c2ccc(O)cc2)sc2n1C(c1ccccc1)C(c1ccccc1)=NN=2 (stereo not drawn) | 20.5% [at 0.457 µM] (inactive) | 
CC(=O)Nc1sc2c(c1CN1CCN(C)CC1)CCCC2 |  | inactive
CC1(C)CC2(CC(c3cccs3)c3cc(Cl)c(O)cc3O2)NC(=S)N1 (stereo not drawn) | -22.1% [at 2.29 µM] (inactive) | 
CN(C)CC[C@H](c1ccc(Br)cc1)c1ccccn1 |  | inactive
CC(CC(=O)O)(CC(=O)O)C(=O)O | -8.15% [at 11.4 µM] (inactive) | 
CC(C)(Oc1ccc([C@@H]2CC2(Cl)Cl)cc1)C(=O)O |  | inactive
CCCCN(C(=O)NC(=O)Nc1ccccc1OCC)S(C)(=O)=O |  | inactive
CN(C)C(=O)c1ccc(-c2cc(N(C)Cc3ccco3)ncn2)cc1 |  | inactive
CN(/C=C/C(=O)C(F)(F)F)Cc1ccccc1 |  | inactive
COc1ccc(C[C@@](C)(N)C(=O)O)cc1OC |  | inactive
COC(=O)N1CCC2(CCCN(c3ccccn3)C2)CC1 |  | inactive
COc1ccc2oc(=O)c(C(=O)Oc3ccc(NC(C)=O)cc3)cc2c1 |  | inactive
Cc1ccc(CNC(=O)CCc2c(C)nc3ncnn3c2C)cc1 |  | 2 µM (active)
CN(Cc1ccco1)c1cc(-c2ccccc2Cl)ncn1 |  | inactive
COc1ccc(S(=O)(=O)Nc2cccc(Cl)c2)cc1OC |  | 6.31 µM (active)
O=C(NC(=S)Nc1cccc(Cl)c1N1CCCC1)c1ccc(-c2cccc([N+](=O)[O-])c2)o1 |  | 4.47 µM (active)
O=c1c(-c2ccccc2)nc2cncnc2n1C1CC1 |  | inactive
NS(=O)(=O)c1cc2c(cc1Cl)=NC(CCC(=O)O)=NS=2(=O)O | 15.3% [at 11.4 µM] (inactive) | 
CC(C)(C)c1ccc(C(=O)Nc2ccc(NC(=O)c3ccco3)cc2)cc1 | 11.7% [at 2.29 µM] (inactive) | 
COc1ccc(C(=O)N2CCC3(CC2)CN(C(=O)Nc2ccccc2)C3)cc1 |  | inactive
O=c1[nH]c(SCc2c(Cl)c(Cl)c(Cl)c(Cl)c2Cl)nc(=S)[nH]1 |  | 3.16 µM (active)
CC(=O)c1cc2ccccc2oc1=O |  | inactive

Structure (SMILES) | activity, negative = inhibition | AC50
Cc1ccc(OCC(=O)NNC(=O)c2cc3ccccc3o2)cc1C |  | inactive
O=C(CSc1nc2ccccc2c(=O)n1NC(=O)Cc1ccccc1)NCc1ccccc1Cl |  | 5.62 µM (active)
O=C(N/N=C/c1ccc(O)cc1)c1ccc(COc2cc(Cl)ccc2Cl)o1 | -27.3% [at 2.29 µM] (inactive) | 
CC(=C\C(=O)O)/C(=C/c1ccccc1)C(=O)O |  | inactive
CSc1nc2ccccc2cc1/C=C(\C#N)c1ccc(Cl)cc1Cl | 25.6% [at 11.4 µM] (inactive) | 
Cc1ccc2c(c1)N[C@H](c1ccc(C(=O)O)cc1)c1cccn1-2 |  | 0.0501 µM (active)
Cc1ccc(NS(=O)(=O)c2ccccc2Cl)c2c1CC(C)(C)O2 |  | 0.708 µM (active)
Cc1nonc1NC(=O)OCCN1CCOC1=O |  | inactive
Cc1cc(NC(=O)COC(=O)c2ccc(NS(=O)(=O)c3ccc(C)c(C)c3)cc2)no1 |  | 5.01 µM (active)
CCOCCCn1cnc2c([nH]c3cc(OC)ccc32)c1=O |  | inactive
N#Cc1cccc(-c2nccc(NCc3cccnc3)n2)c1 |  | 0.794 µM (active)
CN1CC[C@@]2(CCCN(C(=O)c3cccc(F)c3)C2)C1 |  | inactive
CN1CCN(c2ncnc3ccc(-c4ccccc4Cl)cc23)CC1 |  | 5.01 µM (active)
O=C(O)c1cc(=O)c2c(OCC(O)COc3cccc4oc(C(=O)O)cc(=O)c34)cccc2o1 |  | inactive
OC[C@H]1NC[C@@H](O)[C@@H](O)[C@H]1O |  | inactive
C=CCNC(=O)C1CCN(S(=O)(=O)CC)CC1 |  | inactive
Fc1ccc(NC(=S)NCCc2ccccc2)c(F)c1F |  | inactive
C[C@H](N)C(=O)O |  | inactive
CCOC(=O)C1CCCN(C(=O)CCCOc2cc(=O)n(C)c3ccccc23)C1 (stereo not drawn) |  | 3.98 µM (active)
CC(=O)Nc1cccc(C(=O)OCc2ccc(C(=O)Oc3ccc(Cl)cc3)cc2)c1 |  | inactive
Cc1cc(Cl)ccc1OCCCC(=O)N1CCN(C)CC1 |  | 12.6 µM (active)
CCNc1ncc2nc(-c3cccs3)c(=O)n(CCC#N)c2n1 |  | 6.31 µM (active)
COc1ccc2[nH]cc(CCNc3ncncc3-c3cccnc3)c2c1 |  | 0.794 µM (active)

Reference: PubChem BioAssay AID1851 (National Center for Advancing Translational Sciences (NCATS), 2009)
